This is a sample that favours compounds with a hit; in the whole collection about 21% have one here.
RORgamma inh: ROR gamma (mouse) transcription inhibition; P51450; Drosophila S2 Gal4-RORgamma UAS-luciferase reporter, 20 h; Potency, µM (series often up to 53.6 µM), for inactives: at the top dose activity change, negative = inhibition, actives largely listed as inhibitors; 310,000 tested, 5.4% active; also: potency is read from the fitted curve at half-maximal effect; nearly all actives have a fitted effect of over 60% in size
Target sequence (P51450 whole entry, looked up, the tested form may be a part): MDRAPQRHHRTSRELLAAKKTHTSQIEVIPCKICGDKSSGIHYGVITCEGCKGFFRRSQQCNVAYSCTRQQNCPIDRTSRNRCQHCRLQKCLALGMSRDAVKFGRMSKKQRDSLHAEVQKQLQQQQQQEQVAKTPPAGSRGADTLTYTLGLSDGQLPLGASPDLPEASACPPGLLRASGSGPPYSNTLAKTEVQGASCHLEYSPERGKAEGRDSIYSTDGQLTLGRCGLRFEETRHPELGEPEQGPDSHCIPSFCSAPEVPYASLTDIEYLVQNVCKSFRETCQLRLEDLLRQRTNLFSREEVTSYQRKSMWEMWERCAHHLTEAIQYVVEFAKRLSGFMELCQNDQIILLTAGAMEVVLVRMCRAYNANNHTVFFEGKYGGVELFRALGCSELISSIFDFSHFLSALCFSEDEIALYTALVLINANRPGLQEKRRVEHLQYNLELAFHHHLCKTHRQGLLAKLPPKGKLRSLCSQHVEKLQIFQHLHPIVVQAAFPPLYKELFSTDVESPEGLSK
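Using a luciferase readout, inhibitors were identified by reduced reporter activity in Drosophila cells coexpressing a copper-inducible Gal4–ROR gamma fusion and UAS-driven Photinus luciferase, incubated 20 hr after 700 uM copper sulfate.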
DT40 TDP1 CPT: growth inhibition of DT40 Tdp1-/-;hTDP1 cells with camptothecin (screen for TDP1 inhibitors); chicken DT40 Tdp1-/-;hTDP1 cells + 20 nM CPT, ATP luminescence, 48 h; Potency, µM (series often up to 46.2 µM), without a hit: at the highest dose activity change, negative = growth inhibition, usual class: inhibitors; 420,000 tested, 12% active; also: potency is read from the fitted curve at half-maximal effect; nearly all actives have a fitted effect of over 55% in size
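Cell growth measured by CellTiter-Glo luminescence after a minimum 48 h, 37 C compound exposure with 20 nM CPT in Tdp1-knockout DT40 cells stably expressing hTDP1, seeded 400/well; qHTS titration format.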
IL-1B inflam inh: blocks inflammasome-driven IL-1 beta release; THP-1 LPS/ATP IL-1B secretion, AlphaLISA, 16 h; hits give low values; activity change, % at 57.5 µM; 360,000 tested, 4.7% active; AID 743279; in the data active = activity change below about -50%; inconclusive = mostly about -30% to -49%
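THP-1 cells pretreated 1 hr with compounds (up to 57.5 uM final), then stimulated with LPS (250 ng/mL final) plus ATP (1.25 mM final); secreted IL-1B measured by AlphaLISA after 16 hr, decreased signal indicating inhibition.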
Gal4-VP16 FLuc: counter-screen for ROR gamma inhibitors: Gal4-VP16 reporter; Potency, µM (series often up to 53.6 µM), for inactives: top-dose activity, negative = inhibition, hits mostly inhibitors; Drosophila S2 Gal4-VP16 UAS-luciferase, luminescence, 20 h; 310,000 tested, 3.5% active;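 also: Gal4-VP16 expression switched on by copper sulfate through the metallothionein promoter; potency is read from the fitted curve at half-maximal effect; nearly all actives have a fitted effect of over 50% in size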
DT40 TDP1 no CPT: qHTS for Inhibitors of human tyrosyl-DNA phosphodiesterase 1 (TDP1): qHTS in cells in absence of CPT. 420,000 tested, 15% active. Potency, µM (series often up to 46.2 µM), for the others: at the top dose activity change, negative = growth inhibition, hits mostly inhibitors. AID 686978, 2013. DT40 Tdp1-/- hTDP1 cells, no CPT, ATP luminescence, 48 h; also: potency is read from the fitted curve at half-maximal effect; nearly all actives have a fitted effect of over 55% in size
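Stably hTDP1-transfected Tdp1-null chicken DT40 cells were treated with library compounds minus camptothecin and grown for at least 48 hr at 37 °C, after which cellular ATP was quantified by luminescence.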
ELG1 repair inh: blocks ELG1-dependent DNA repair in HEK293T cells. HEK293T ELG1-luciferase reporter, luminescence, 16 h; DNA damage induced by 5-fluorouridine. Potency, µM (series often up to 46.1 µM), inactives show at the top dose activity change, negative = inhibition, most hits filed as inhibitors. 330,000 tested, 2.3% active. AID 504467; also: potency is read from the fitted curve at half-maximal effect; nearly all actives have a fitted effect of over 55% in size
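Step one: seed 2,000 cells per well. Step two: pin-transfer compound or DMSO alongside 5-fluorouridine. Step three: incubate 16 hr, 37 °C, 5% CO2. Step four: add ONE-Glo, wait 30 min, read luminescence.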
* = called active by the depositor; ! = a repeat was not active; [ ] = another dose, or the depositor's remark. Unless noted, calls follow the shape of the dose curve; as a rule, active = well fitted curve in the direction sought with a large enough effect; inconclusive = small, poorly fitted or top-dose-only effect, or another doubt; inactive = no such curve, though single readings can be large; an effect the other way counts as inactive or inconclusive. % is scaled to controls: 0 for no effect and ±100 for the full control effect.

`Cc1ccccc1Nc1cc(C(=O)NCC2CCCO2)c2ccccc2n1` (stereo unspecified) gave RORgamma inh 13%, DT40 TDP1 CPT 18µM*, IL-1B inflam inh 17, Gal4-VP16 FLuc 4%, DT40 TDP1 no CPT inconclusive and ELG1 repair inh 14%.
For CC(C)CCNC(=O)C1CC2Cn3c(nc4cc(Cl)c(Cl)cc43)C2N1C (stereo unspecified) the results were DT40 TDP1 CPT inconclusive, IL-1B inflam inh -21 and DT40 TDP1 no CPT 23µM*.
`NC(=O)c1nsc(C(=O)N(c2ccc(F)cc2)C(C(=O)NCC2CCCO2)c2c[nH]c3ccccc23)c1N` (stereo unspecified) gave RORgamma inh -113%, DT40 TDP1 CPT inconclusive, IL-1B inflam inh -60*, Gal4-VP16 FLuc 16µM*, DT40 TDP1 no CPT inconclusive and ELG1 repair inh -4%.
COc1cccc(N2CCN(c3ncc4c(n3)CCN(Cc3ccc(Br)cc3)C4)CC2)c1 was read as DT40 TDP1 CPT 13µM* and DT40 TDP1 no CPT 9.2µM*.
Screening Cc1ccc(S(=O)(=O)N2CCCC2CNC(=O)C(=O)Nc2ccccc2)cc1 (stereo unspecified) returned DT40 TDP1 CPT 29µM*, IL-1B inflam inh inconclusive, DT40 TDP1 no CPT inconclusive and ELG1 repair inh inconclusive.
Screening O=C(Nc1ccccc1)c1ccc(CN2CCC(Cc3ccccc3)CC2)cc1 returned DT40 TDP1 CPT inconclusive, IL-1B inflam inh -19 and DT40 TDP1 no CPT inconclusive.
For Brc1cccc(/C=N/Nc2nc(N3CCCCC3)nc(N3CCCCC3)n2)c1 the results were RORgamma inh -5%, Gal4-VP16 FLuc 0% and ELG1 repair inh 10%.
For COc1cc(C(=O)NCc2nc(-c3ccc(Cl)cc3)no2)cc(OC)c1OC the results were DT40 TDP1 CPT 6% and DT40 TDP1 no CPT -19%.
Screening Cc1ccc(S(=O)(=O)N(C)C[C@@H]2Oc3ncc(C#CCC(C)C)cc3C(=O)N([C@H](C)CO)C[C@H]2C)cc1 returned DT40 TDP1 CPT inconclusive, IL-1B inflam inh -10 and DT40 TDP1 no CPT 16µM*.
For CCOC(=O)c1sc(NC(=O)Nc2ccc(F)cc2)nc1C the results were RORgamma inh -8%, DT40 TDP1 CPT inconclusive, Gal4-VP16 FLuc inconclusive, DT40 TDP1 no CPT inconclusive and ELG1 repair inh inconclusive.
C[C@H]1CN([C@@H](C)CO)S(=O)(=O)c2ccc(Br)cc2O[C@@H]1CN(C)C(=O)CCN1CCCCC1 was read as DT40 TDP1 CPT -13%, IL-1B inflam inh -8 and DT40 TDP1 no CPT 6%.
Screening COc1ccc(NC(=O)CCS(=O)(=O)c2ccc(Cl)cc2)cc1 returned RORgamma inh 16%, DT40 TDP1 CPT -2%, IL-1B inflam inh 36, Gal4-VP16 FLuc 3%, DT40 TDP1 no CPT 9% and ELG1 repair inh 7%.
`O=S(=O)(c1ccc2[nH]c3c(c2c1)CCCC3)N1CCCCC1` gave RORgamma inh 30%, DT40 TDP1 CPT inconclusive, IL-1B inflam inh 0, Gal4-VP16 FLuc -1%, DT40 TDP1 no CPT 23µM* and ELG1 repair inh -2%.
`CCOC(=O)CC(=O)CSc1nc2c(cc1C#N)CCCCC2` gave RORgamma inh -3%[10 µM], DT40 TDP1 CPT 3%, IL-1B inflam inh 44, Gal4-VP16 FLuc -2%, DT40 TDP1 no CPT -3% and ELG1 repair inh inconclusive.
Screening CCCCCCCCCC[n+]1ccc(/C=C/c2c(C)[nH]c3ccccc23)c2ccccc21 returned DT40 TDP1 CPT 0.79µM* and DT40 TDP1 no CPT 1µM*.
Screening CC1=C(C(=O)N2CCCCCC2)CC(CC(=O)NCCCCc2ccccc2)C(=O)N1CCC1=CCCCC1 (stereo unspecified) returned DT40 TDP1 CPT 23µM*, IL-1B inflam inh -67* and DT40 TDP1 no CPT 18µM*.
`CNC(=O)N(O)C1N(NC(=O)Nc2ccccc2)C(=S)SC1(C)C` (stereo unspecified) gave DT40 TDP1 CPT -7%, IL-1B inflam inh -4 and DT40 TDP1 no CPT -28%.
Screening CCC(=O)c1ccc(OCC(O)CNC(C)c2ccccc2)cc1 (stereo unspecified) returned RORgamma inh -40%, DT40 TDP1 CPT inconclusive, IL-1B inflam inh 3, Gal4-VP16 FLuc -5%, DT40 TDP1 no CPT inconclusive and ELG1 repair inh 1%.
Screening Cc1nc(Nc2ccc(Cl)cc2)c(C#N)c(=O)[nH]1 returned RORgamma inh -5%[1.91 µM], DT40 TDP1 CPT -3%, IL-1B inflam inh 4, Gal4-VP16 FLuc -6%, DT40 TDP1 no CPT 2% and ELG1 repair inh 13%.
For Cc1ccc(OCC(=O)N/N=C/C=C/c2ccco2)c(Br)c1 the results were DT40 TDP1 CPT 18µM*, IL-1B inflam inh 0, DT40 TDP1 no CPT inconclusive and ELG1 repair inh 0%.
For COc1cccc(C(=O)NCC2(c3ccccc3)CCCC2)c1 the results were RORgamma inh -25%, DT40 TDP1 CPT inconclusive, IL-1B inflam inh inconclusive, Gal4-VP16 FLuc inconclusive, DT40 TDP1 no CPT 15µM* and ELG1 repair inh inconclusive.
CC(C)(C)C1CCc2c(sc(NC(=O)c3noc4c3CCCC4)c2C#N)C1 (stereo unspecified) was read as DT40 TDP1 CPT -22% and DT40 TDP1 no CPT -6%.
CC1=NN(C(N)=S)C(=O)C1N=Nc1ccc(S(N)(=O)=O)cc1 (stereo unspecified) was read as RORgamma inh -10%[1.91 µM], DT40 TDP1 CPT -8%, IL-1B inflam inh 0, Gal4-VP16 FLuc inconclusive, DT40 TDP1 no CPT -9% and ELG1 repair inh 8%.
For Cc1ccc(NC(=O)C2(S(=O)(=O)c3ccc(Cl)cc3)CC2)c(Br)c1 the results were RORgamma inh -2%, DT40 TDP1 CPT inconclusive, IL-1B inflam inh -4, Gal4-VP16 FLuc 3%, DT40 TDP1 no CPT 16µM* and ELG1 repair inh -6%.
CC(C)C[C@@H](CNCC(=O)[C@H](CC(C)C)NC(=O)c1[nH]cnc1C(=O)N[C@@H](C)CN)NC(=O)c1nc[nH]c1C(=O)N[C@@H](CC(C)C)C(=O)O was read as DT40 TDP1 CPT inconclusive, IL-1B inflam inh 0 and DT40 TDP1 no CPT -23%.
Screening Cc1ccc(-c2nc3c(C)cc(Br)cn3c2Cc2cccc(F)c2)cc1 returned DT40 TDP1 CPT inconclusive, IL-1B inflam inh 0 and DT40 TDP1 no CPT inconclusive.
For COc1cnc(-c2ccccn2)nc1Sc1ccccc1 the results were RORgamma inh 2.5µM*, DT40 TDP1 CPT 1.5µM*, IL-1B inflam inh 49, Gal4-VP16 FLuc 11µM*, DT40 TDP1 no CPT 1µM* and ELG1 repair inh inconclusive.

Source: PubChem BioAssay (National Center for Advancing Translational Sciences (NCATS))
